Sampled rows, rich in hits. Any-hit rate of the full collection: about 18%.
TDP1 cell CPT: growth inhibition of DT40 Tdp1-/-;hTDP1 cells with camptothecin (screen for TDP1 inhibitors) | AID 686979 | Potency, µM (top dose mostly 46.2 µM), for inactives: top-dose activity change, negative = growth inhibition, usual class: inhibitors | chicken DT40 Tdp1-/-;hTDP1 cells + 20 nM CPT, ATP luminescence, 48 h | actives 12% (n = 420,000); also: potency is read from the fitted curve at half-maximal effect; % is scaled to controls: 0 for no effect and ±100 for the full control effect; nearly all actives have a fitted effect of over 55% in size
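Chicken DT40 Tdp1-/- cells stably complemented with human TDP1 were seeded at 400 cells/well in medium containing 20 nM camptothecin, exposed to pin-transferred compounds, and grown at 37 °C for at least 48 hr. Viability was read as ATP luminescence.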
HepG2 tox: counter-screen for TGF-b inhibitors: cytotoxicity in HepG2 cells; HepG2 CAGA-GFP viability, ATP luminescence, 18 h; Potency, µM (highest dose often 46.1 µM), for inactives: at the highest dose activity change, negative = cytotoxicity, most hits filed as cytotoxic; actives 0.76% (n = 410,000); AID 588856; also: potency is read from the fitted curve at half-maximal effect
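CellTiter-Glo luminescence gave cytotoxicity after 18 hours at 37 degrees C. The cells were HepG2 CAGA-GFP in 1% FBS DMEM, stimulated with 500 pg/mL TGF-beta after compound addition. %Activity was normalised to no-cell wells (complete cell-killing) and DMSO (no toxicity), and curves were fitted and classified.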
TDP1 block: TDP1 (human) enzyme inhibition. Potency, µM (highest dose often 130 µM), inactives show top-dose activity change, negative = inhibition, usual class: inhibitors. Q9NUW8. recombinant TDP1, AlphaScreen DNA substrate cleavage. actives 0.28% (n = 350,000). AID 485290; also: potency is read from the fitted curve at half-maximal effect; % is scaled to controls: 0 for no effect and ±100 for the full control effect; nearly all actives have a fitted effect of over 40% in size
Target sequence (Q9NUW8 whole entry, looked up): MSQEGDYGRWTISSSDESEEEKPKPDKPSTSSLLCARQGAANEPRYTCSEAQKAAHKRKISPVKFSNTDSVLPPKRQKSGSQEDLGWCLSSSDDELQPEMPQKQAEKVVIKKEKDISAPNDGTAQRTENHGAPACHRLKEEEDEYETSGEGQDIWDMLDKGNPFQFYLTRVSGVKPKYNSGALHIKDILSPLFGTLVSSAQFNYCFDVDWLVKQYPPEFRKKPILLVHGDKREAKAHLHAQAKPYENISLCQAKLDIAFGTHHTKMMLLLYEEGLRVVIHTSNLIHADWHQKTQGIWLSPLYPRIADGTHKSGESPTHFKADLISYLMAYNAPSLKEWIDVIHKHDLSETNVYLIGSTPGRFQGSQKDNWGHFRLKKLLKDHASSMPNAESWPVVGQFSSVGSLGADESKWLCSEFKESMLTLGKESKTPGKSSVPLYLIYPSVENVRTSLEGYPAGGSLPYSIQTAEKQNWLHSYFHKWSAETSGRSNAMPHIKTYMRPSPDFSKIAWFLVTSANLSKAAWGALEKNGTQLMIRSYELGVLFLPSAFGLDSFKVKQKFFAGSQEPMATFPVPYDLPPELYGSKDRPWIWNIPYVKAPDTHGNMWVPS
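Compounds were preincubated with Tdp1 (1 nM final) for 15 min at room temperature before substrate (15 nM final) started a 5 min reaction; beads (10 ug/ml final) were then added for 10 min before AlphaScreen detection.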
TDP1 cell noCPT: qHTS for Inhibitors of human tyrosyl-DNA phosphodiesterase 1 (TDP1): qHTS in cells in absence of CPT; DT40 Tdp1-/- hTDP1 cells, no CPT, ATP luminescence, 48 h; Potency, µM (top dose mostly 46.2 µM), inactives show at the highest dose activity change, negative = growth inhibition, hits mostly inhibitors; actives 15% (n = 420,000); also: potency is read from the fitted curve at half-maximal effect; % is scaled to controls: 0 for no effect and ±100 for the full control effect; nearly all actives have a fitted effect of over 55% in size
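DT40 Tdp1-/-;hTDP1 cells, no CPT (DMSO vehicle only), 400 cells/well; compounds pin-transferred; ≥48 hr, 37 °C; CellTiter-Glo 30 min RT dark, luminescence read.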
TGFb SMAD3 inh: blocks TGF-b signaling | HepG2 CAGA-GFP TGF-b/SMAD3 reporter, GFP fluorescence, 18 h; TGF-beta stimulated, 500 pg/mL final | Potency, µM (highest dose often 46.1 µM), without a hit: at the highest dose activity, negative = inhibition, hits mostly inhibitors | actives 1.2% (n = 410,000) | AID 588855; also: potency is read from the fitted curve at half-maximal effect; % is scaled to controls: 0 for no effect and ±100 for the full control effect; nearly all actives have a fitted effect of over 65% in size
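Inhibition was scored as loss of TGF-beta-induced (500 pg/mL final, 18 hours, 37 degrees C) GFP in HEPG2 cells carrying a CAGA-GFP reporter, in DMEM with 1% FBS. Well GFP was summed per cell; Activity was normalised to unstimulated and stimulated DMSO wells, then concentration-response fitting.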
IL-1B inflam inh: inhibitors of inflammasome signaling (IL-1 beta secretion); THP-1 LPS/ATP IL-1B secretion, AlphaLISA, 16 h; active compounds read low; activity change, % at 57.5 µM; actives 4.7% (n = 360,000); in the data active = activity change below about -50%; inconclusive = mostly about -30% to -49%; also: % is scaled to controls: 0 for no effect and ±100 for the full control effect
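Secreted IL-1B measured by AlphaLISA bead assay after 16 h compound exposure of THP-1 cells; compounds (final up to 57.5 uM) added 1 h before LPS (250 ng/mL) and ATP (1.25 mM) stimulation; lower signal means less secretion.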
Numbers without * were called inactive; i = inactive; ? = inconclusive; nt = not tested or not shown; [ ] = dose if it differs, or a comment. Unless noted, calls follow the shape of the dose curve; as a rule, active = well fitted curve in the direction sought with a large enough effect; inconclusive = small, poorly fitted or top-dose-only effect, or another doubt; inactive = no such curve, though single readings can be large; an effect the other way counts as inactive or inconclusive.

SMILES	TDP1 cell CPT	HepG2 tox	TDP1 block	TDP1 cell noCPT	TGFb SMAD3 inh	IL-1B inflam inh
CCOc1ccc(Sc2cc(C(=O)NCc3ccc(C)cc3)c3ccccc3n2)cc1	-23.5%	11.5%	2.6%	-22.0%	27.5%	nt
CC(C)CN1CCC2(CC1)CCN(C(=O)c1cccn1C)CC2	9.8%	nt	nt	-3.2%	nt	nt
Cc1nnc(SCC(=O)c2cc(C)n(-c3ccc4c(c3)OCO4)c2C)s1	25.9µM*	-22.7%	3.9%	23.1µM*	-27.5%	-77.3*
Cc1oc(-c2ccccc2Cl)nc1CS(=O)(=O)CC(=O)NC(C)c1ccccc1 (stereo not drawn)	?	-22.9%	3.8%	23.1µM*	?	16.6
O=C(CS(=O)(=O)c1ccc(Cl)cc1)Nc1nc2ccc(Br)cc2s1	?	-46.6%	5.2%	23.1µM*	-38.2%	nt
CC1CN(C)C(C)CC1OC(=O)C(c1ccccc1)c1ccccc1 (stereo not drawn)	?	-39.6%	nt	23.1µM*	-29.4%	?
Cc1sc2ncnc(N3CCN(S(=O)(=O)c4ccccc4)CC3)c2c1C	8.2µM*	3.0%	1.4%	6.51µM*	-10.0%	32.5
CN(C)C(=O)c1ccc(NC(=O)CSc2nnc(-c3cccs3)n2N)cc1	0.3%	-8.4%	-0.3%	-4.4%	-14.0%	2.2
Cc1ccc(S(=O)(=O)c2nnn3c2nc(NCc2cccs2)c2sccc23)cc1	-4.3%	-22.0%	2.6%	-25.6%	-11.7%	nt
Cc1cc(C)c(S(=O)(=O)N2CCCCC2CCNC(=O)C(=O)NCc2cccnc2)c(C)c1 (stereo not drawn)	11.6µM*	-5.0%	-3.8%	?	9.4%	0.0
Cn1c(=O)oc2cc(S(=O)(=O)N3CCC(C(=O)N4CCN(c5ccc(Cl)cc5)CC4)CC3)ccc21	2.06µM*	-7.3%	11.5%	2.31µM*	-27.3%	nt
CC(C)C[C@@H](CC(=O)N[C@@H](CCC(=O)O)CC(=O)O)NC(=O)[C@@H]1CCCC[C@H]1NC(=O)C[C@@H](NC(=O)C[C@H](Cc1ccccc1)NC(=O)[C@@H]1CNCC[C@H]1N)C(C)C	nt	nt	2.5%	nt	nt	nt
O=C(CCNS(=O)(=O)c1ccc2c(c1)CCN2C(=O)C1CC1)Nc1ccc(F)cc1F	8.2µM*	-18.1%	3.3%	13µM*	2.5%	nt
COc1cc(/C=C(\C#N)C(=O)Nc2ccccc2)ccc1OCCN1CCOCC1	-0.3%	-16.0%	2.5%[56.1 µM]	-13.0%	-7.3%	i
O=C(CSc1ncc(CO)n1Cc1ccccc1)Nc1ccc(C(F)(F)F)cc1	14.6µM*	-42.5%	5.3%	23.1µM*	?	nt
CC(=O)C1CCC2C3CC=C4N(C)C(=O)CCC4(C)C3CCC12C (stereo not drawn)	-15.8%	8.5%	nt	-22.4%	10.2%	21.2
CSc1ncc(Cl)c(C(=O)Nc2ccc(S(=O)(=O)N3CCOCC3)cc2)n1	-19.5%	-20.2%	4.4%	-25.7%	-45.0%	?
CCN(c1cccc(C)c1)S(=O)(=O)c1c(C)nc2sc(C)cn2c1=O	?	-9.9%	0.0%	-23.4%	7.0%	nt
Cn1ccc2c(N(Cc3ccccc3)Cc3ccccc3)cc3c(c21)C1CCC3O1 (stereo not drawn)	?	1.2%	nt	18.4µM*	10µM*	0.0
Cc1cccc(Nc2ncnc3ccc(Br)cc23)c1	?	-6.9%	2.7%	?	0.5%	-50.8*
CC1CCC2(CC1)N=C(N)Nc1nc3ccccc3n12 (stereo not drawn)	0.8%	-2.3%	3.8%	-20.1%	0.4%	-17.9
CCc1ccccc1NCC(=O)Nc1ccccc1C(=O)OC	?	1.0%	5.5%	?	-3.5%	5.7
COC(=O)C1=C(C)NC(C)=C([N+](=O)[O-])[C@H]1c1ccccc1C(F)(F)F	?	-7.1%	10.7%	11.2µM*	?	nt
Cc1noc(C)c1COc1ccc(C(=O)OCC(=O)Nc2ccc(S(N)(=O)=O)cc2)cc1	?	-2.8%	0.8%	16.4µM*	2.1%	-20.1
O=C(COC(=O)C1CC1)Nc1c(Cl)cccc1C(F)(F)F	-2.4%	16.7%	-11.8%	5.0%	-1.4%	-4.0
SMILES	TDP1 cell CPT	HepG2 tox	TDP1 block	TDP1 cell noCPT	TGFb SMAD3 inh	IL-1B inflam inh
Cc1ccc([N+](=O)[O-])cc1-c1[nH]c(-c2ccc(O)c(O)c2)nc1-c1ccccc1	16.4µM*	-38.6%	11.8%	16.4µM*	?	3.5
CCN(C(=O)Cc1nc(-c2ccc(OC)cc2)no1)c1cccc(Cl)c1	?	-12.6%	-5.1%	16.4µM*	-2.8%	nt
CC(NS(=O)(=O)c1ccc2c(c1)CCN2C(=O)CCCC(=O)O)c1ccccc1 (stereo not drawn)	3.3%	-25.1%	0.0%	-6.8%	?	nt
CCOC(=O)c1ccc(Nc2ncnc3ccccc23)cc1	?	-9.1%	7.7%	-28.3%	2.6%	-4.6
CCOC(=O)c1cc(CC)sc1NC(=O)c1ccc(N2C(=O)CCC2=O)cc1	1.3%	3.55µM*	2.6%	-15.3%	-0.6%	-13.0
Cc1onc(-c2c(F)cccc2Cl)c1C(=O)NCCO	6.2%	2.7%	2.5%	19.3%	1.0%	16.1
CCOC(=O)N1CCN(C(=O)c2ccccc2NC(=O)COc2ccccc2)CC1	?	1.1%	4.7%	16.4µM*	8.4%	8.4
Cc1ccc(Cc2nc3ccccc3nc2SCC(=O)N2CCN(c3ccccc3F)CC2)cc1	?	1.4%	-2.7%	?	-3.4%	nt
COCCNC(=O)Cn1nc(N2CCN(c3ccccc3OC)CC2)ccc1=O	-7.4%	2.8%	5.3%	-2.8%	3.8%	nt
COc1cccc(C2SCC(=O)N2c2ccc(Br)cc2)c1OC (stereo not drawn)	23.1µM*	3.3%	0.0%	?	7.0%	-18.2
COc1cccc(CNC(=O)c2cc(Sc3cccc(Cl)c3)nc3ccccc23)c1	?	-11.8%	0.0%	14.6µM*	1.0%	nt
COc1ccccc1N(C)S(=O)(=O)c1ccc(C(=O)N(C)Cc2cccc(OC)c2OC)cc1	?	3.1%	nt	20.6µM*	2.1%	-6.3
Cc1ccc2oc(=O)c3cc(C(=O)Nc4ccc(F)cc4F)sc3c2c1	?	-2.0%	-3.5%	25.9µM*	-11.0%	nt
O=C(NCc1ccccc1)NC1COc2ccccc2C1 (stereo not drawn)	12.4%	5.0%	-2.7%	-5.3%	32.8%	nt

Screening data deposited in PubChem BioAssay by National Center for Advancing Translational Sciences (NCATS).
